# The supplement of paper PMC9694430
# Structures can show the parent of a compound that is named as a salt.
# Columns and labels:
# Assay in all cases: thermal shift delta Tm vs DMSO control; higher = stronger stabilization (binding)
# Details in all cases: 12.5 µM; protein concentration 2 µM
# LOC_OS04G57630-cb004 = test system: LOC_OS04G57630-cb004
# How it was run: (§1)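 Rice kinase domain constructs, made in E. coli and purified, were placed in 96-well plates at 2 μM in 19.5 μl of 100 mM potassium phosphate pH 7.5, 150 mM NaCl, 10% glycerol and 5 × SYPRO Orange, with compound in DMSO. A temperature ramp from 25°C to 95°C at 0.05°C/s was used for differential scanning fluorimetry. The melting temperature shift is a triplicate mean compared with DMSO-only protein, derived from Boltzmann fits.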
# LOC_OS05G07850-cb002 = test system: LOC_OS05G07850-cb002
# How it was run: as §1
# LOC_OS05G16824-cb004 = test system: LOC_OS05G16824-cb004
# How it was run: as §1
# LOC_OS05G28520-cb001 = test system: LOC_OS05G28520-cb001
# How it was run: as §1
# LOC_OS05G30820-cb001 = test system: LOC_OS05G30820-cb001
# How it was run: as §1
# LOC_OS05G43570-cb004 = test system: LOC_OS05G43570-cb004
# How it was run: as §1
# LOC_OS06G16330-cb003 = test system: LOC_OS06G16330-cb003
# Sequence of LOC_OS06G16330-cb003 (as listed by the source): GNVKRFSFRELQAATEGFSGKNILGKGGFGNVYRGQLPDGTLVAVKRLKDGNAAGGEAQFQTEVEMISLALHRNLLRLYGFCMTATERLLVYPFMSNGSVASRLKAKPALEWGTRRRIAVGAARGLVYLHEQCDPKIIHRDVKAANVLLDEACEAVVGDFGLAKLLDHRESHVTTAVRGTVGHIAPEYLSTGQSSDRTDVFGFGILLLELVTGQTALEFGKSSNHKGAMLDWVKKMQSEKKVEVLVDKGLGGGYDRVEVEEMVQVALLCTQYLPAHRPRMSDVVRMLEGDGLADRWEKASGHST
# How it was run: as §1
# LOC_OS06G22820-cb001 = test system: T1, LOC_OS06G22820-cb001
# T1 sequence (whole entry): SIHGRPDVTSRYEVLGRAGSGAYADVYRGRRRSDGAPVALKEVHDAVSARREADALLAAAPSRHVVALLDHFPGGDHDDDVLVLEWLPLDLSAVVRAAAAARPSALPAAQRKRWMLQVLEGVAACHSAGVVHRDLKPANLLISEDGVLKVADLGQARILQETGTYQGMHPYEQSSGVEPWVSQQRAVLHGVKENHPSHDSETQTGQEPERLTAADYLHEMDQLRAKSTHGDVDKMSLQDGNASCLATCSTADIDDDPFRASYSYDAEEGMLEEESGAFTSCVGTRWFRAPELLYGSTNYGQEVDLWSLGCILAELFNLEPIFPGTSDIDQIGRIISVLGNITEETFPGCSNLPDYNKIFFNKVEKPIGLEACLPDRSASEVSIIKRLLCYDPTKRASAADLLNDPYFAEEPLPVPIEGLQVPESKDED
# How it was run: as §1
# LOC_OS07G06570-cb004 = test system: LOC_OS07G06570-cb004
# How it was run: as §1
# LOC_OS07G07230-cb001 = test system: LOC_OS07G07230-cb001
# How it was run: as §1
# 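Note: purified Escherichia coli-expressed rice kinase domain construct.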
SMILES,thermal shift delta Tm (LOC_OS04G57630-cb004) [°C],thermal shift delta Tm (LOC_OS05G07850-cb002) [°C],thermal shift delta Tm (LOC_OS05G16824-cb004) [°C],thermal shift delta Tm (LOC_OS05G28520-cb001) [°C],thermal shift delta Tm (LOC_OS05G30820-cb001) [°C],thermal shift delta Tm (LOC_OS05G43570-cb004) [°C],thermal shift delta Tm (LOC_OS06G16330-cb003) [°C],thermal shift delta Tm (LOC_OS06G22820-cb001) [°C],thermal shift delta Tm (LOC_OS07G06570-cb004) [°C],thermal shift delta Tm (LOC_OS07G07230-cb001) [°C]
O=c1ccc2ccc(O)c(O)c2o1 [Daphnetin],0.17,0.01,-3.57,0.77,0.79,0.83,0.25,0.83,1.31,-0.12
CN1CCC(Nc2nc(Nc3ccc(Oc4ccccc4)cc3)c3c(=O)[nH]cc(Br)c3n2)CC1,1.8,7.31,9.77,1.25,1.19,1.11,2.6,0.71,-0.18,-0.18
CO[C@@H](C(=O)N1Cc2[nH]nc(NC(=O)c3ccc(N4CCN(C)CC4)cc3)c2C1)c1ccccc1,2.02,6.58,5.14,0.31,0.48,0.25,7.87,2.69,0.66,0
Cc1c(NC(=O)OC[C@@H]2COCCN2)cn2ncnc(Nc3ccc4c(cnn4Cc4cccc(F)c4)c3)c12,0.21,0.64,0.54,0.43,0.46,0.75,-0.49,0.8,0.91,0.29
CNC(=O)c1cc(Oc2ccc(NC(=O)Nc3ccc(Cl)c(C(F)(F)F)c3)cc2)ccn1 [Sorafenib],2.09,9.44,1.37,-0.04,0.65,1.2,2.66,1.5,1,-0.34
OC1CCC(Nc2ncc3nc(Nc4c(F)cc(F)cc4F)n([C@H]4CCOC4)c3n2)CC1 (stereo not given in full) [Tanzisertib(CC-930)],-0.03,0.72,2.14,0.46,0.23,0.42,-0.07,0.59,1.81,0.44
CCOc1ccn(-c2ccc(F)cc2)c(=O)c1C(=O)Nc1ccc(Oc2ccnc(N)c2Cl)c(F)c1,0.68,11.6,1.29,0.56,0.42,1.2,4.26,0.43,0.64,0.01
"Nc1cc(C(F)(F)F)c(-c2cc(N3CCOCC3)nc(N3CCOCC3)n2)cn1 [Buparlisib (BKM120, NVP-BKM120)]",0.52,0.95,-3.32,0.28,0.66,0.71,0.02,0.75,0.64,-0.59
COCCNCc1ccc(-c2cc3nccc(Oc4ccc(NC(=O)C5(C(=O)Nc6ccc(F)cc6)CC5)cc4F)c3s2)nc1 [Sitravatinib (MGCD516)],7.89,14.5,10.7,7.64,0.29,0.73,9.07,0.6,0.67,-0.46
Cc1cc2c(F)c(Oc3ncnn4cc(OC[C@@H](C)O)c(C)c34)ccc2[nH]1,0.32,2.97,-0.74,0.85,0.47,-0.02,0.19,0.53,0.51,0.51
CC(C)(O)CNc1ncc(-c2ccnc(Nc3ccnc(Cl)c3)n2)c(CC2CC2)n1,0.07,7.44,0.09,0.75,0.41,0.5,4.77,0.62,0.78,0.71
O=C(NOCC1CC1)c1ccc(F)c(F)c1Nc1ccc(I)cc1Cl,0.14,1.54,2.02,1.8,0.63,1.06,0.69,1.27,1.57,0.31
N#Cc1cccc(-c2c[nH]c3ncnc(N4CCOCC4)c23)c1,0.05,12.3,1,0.3,0.46,0.26,3.82,0.53,0.63,0.58
O=C(NOCCO)c1ccc2cncn2c1Nc1ccc(I)cc1F,-0.36,-0.3,-1.92,0.09,0.54,0.3,-0.27,0.39,0.35,0.91
O=S(=O)(NCCNC/C=C/c1ccc(Br)cc1)c1cccc2cnccc12,-0.1,2.68,-0.59,-0.13,0.53,0.62,0.87,0.31,1.14,0.17
COc1cc(N2CCC(N)CC2)ccc1Nc1ncc(Cl)c(-c2c[nH]c3ccccc23)n1,4.46,13.4,8.24,1.74,2.33,1.06,10.4,0.85,2.26,1.14
NC[C@@](O)(c1ccc(Cl)cc1)c1ccc(-c2cn[nH]c2)cc1,0.11,1.75,0.67,0.5,0.47,2.11,0.77,0.65,0.91,0.04
Oc1c(F)cc(-c2cnccc2-c2ccc(N3CCOCC3)cc2)cc1F,0.16,3.05,-0.48,0.43,0.5,0.44,0.26,0.6,0.96,0.44
CNC(=O)c1cc(Oc2ccc(NC(=O)Nc3ccc(Cl)c(C(F)(F)F)c3)c(F)c2)ccn1 [Regorafenib (BAY 73-4506)],0.11,1.47,-2.37,0.42,0.34,0.38,-0.02,0.83,0.59,0.35

SMILES,thermal shift delta Tm (LOC_OS04G57630-cb004) [°C],thermal shift delta Tm (LOC_OS05G07850-cb002) [°C],thermal shift delta Tm (LOC_OS05G16824-cb004) [°C],thermal shift delta Tm (LOC_OS05G28520-cb001) [°C],thermal shift delta Tm (LOC_OS05G30820-cb001) [°C],thermal shift delta Tm (LOC_OS05G43570-cb004) [°C],thermal shift delta Tm (LOC_OS06G16330-cb003) [°C],thermal shift delta Tm (LOC_OS06G22820-cb001) [°C],thermal shift delta Tm (LOC_OS07G06570-cb004) [°C],thermal shift delta Tm (LOC_OS07G07230-cb001) [°C]
O=C(Nc1nccs1)C(c1cc(F)ccc1O)N1Cc2ccccc2C1=O (stereo not given),0,-0.08,-0.86,0.12,0.61,-0.04,-0.29,0.38,1.35,0.63
CC#CC(=O)N1CCC[C@H]1c1nc(-c2ccc(C(=O)Nc3ccccn3)cc2)c2c(N)nccn12 [Acalabrutinib (ACP-196)],0.54,1.21,-2.72,0.31,0.59,0.02,0.81,0.52,1.01,0.32
C[C@@]1(C(=O)Nc2ccc(F)nc2)CCCN1c1nc(Nc2cc(C3CC3)n[nH]2)c2cccn2n1,0.45,6.93,7.72,1.51,0.52,0.32,7.13,-0.88,1.23,0.05
Cc1ncc(-c2ccnc(Nc3ccc(S(C)(=O)=O)cc3)n2)n1C(C)C,1.43,11.2,6.1,0.35,1.14,0.74,5.53,1.02,0.69,0.17
COc1ccc(Cl)cc1NC(=O)Nc1cc(C)nc2ccccc12,0.07,0.02,0.17,0.38,0.46,0.5,0.31,0.69,0.61,0.62
OCCn1cc(-c2ccc3c(c2)CC/C3=N\O)c(-c2ccncc2)n1,0.24,2.18,0.35,1.1,0.48,0.5,0.46,0.85,0.92,0.21
CN1CCN(Cc2ccc(NC(=O)Nc3ccc(Oc4ccnc(N)n4)cc3)cc2C(F)(F)F)CC1,6.19,11.9,-5.04,0.9,0.74,1.72,5.38,0.66,0.91,-1.04
O=C(Cc1ccc(-c2ccc(OCCN3CCOCC3)cc2)cn1)NCc1ccccc1,0.12,0.35,-2.04,0.32,0.37,0.34,-0.02,0.6,0.25,-0.12
S=C(NCc1ccc2c(c1)OCO2)N1CCN(c2ncnc3c2oc2ccccc23)CC1 [Amuvatinib (MP-470)],0.4,1.46,-4.2,0.42,0.8,0.49,1.01,0.7,0.32,0.06
CO[C@@H](C)Cn1c(=O)n(C)c2cnc3ccc(-c4cncc(C(C)(C)O)c4)cc3c21,0.18,4.35,-0.98,0.31,0.49,0.43,0.71,0.7,0.91,0.7
COCCOc1cnc2ccn([C@H](C)c3nnc4c(F)cc(-c5cnn(C)c5)cn34)c(=O)c2c1,0.33,0.47,-0.61,0.19,0.72,0.35,2.3,0.29,1.07,0.81
C[C@H](NC(=O)/C(C#N)=C/c1cccc(Br)n1)c1ccccc1,-1.13,-0.94,-17.3,-0.45,0.31,-0.67,-1.56,0.13,0.17,-0.47
CO[C@H]1C[C@@H]2CC[C@@H](C)[C@@](O)(O2)C(=O)C(=O)N2CCCC[C@H]2C(=O)O[C@H]([C@H](C)C[C@@H]2CC[C@H](n3cnnn3)[C@H](OC)C2)CC(=O)[C@H](C)/C=C(\C)[C@@H](O)[C@@H](OC)C(=O)[C@H](C)C[C@H](C)/C=C/C=C/C=C/1C [Zotarolimus(ABT-578)],0.76,0.65,-0.34,0.87,0.57,1.17,-0.09,0.92,1.43,-0.08
Cn1c(=O)c(F)c(Nc2ccc(I)cc2F)c2c(=O)n(C[C@@H](O)CO)cnc21,0.47,1.59,-1.32,0.23,0.72,1.08,0.18,0.76,0.33,0.02
CCc1nc(C(N)=O)c(Nc2ccc(N3CCC(N4CCN(C)CC4)CC3)c(OC)c2)nc1NC1CCOCC1 [Gilteritinib (ASP2215)],5.73,17.4,9.44,1.33,0.92,1.54,15.3,0.74,1.35,0.17
"CC(C)(O)CNc1ncc(-c2ccnc(Nc3ccncc3)n2)c(CC2CC2)n1 [VPS34 inhibitor 1 (Compound 19, PIK-III analogue)]",0.13,6.5,2.61,0.38,0.25,0.5,3.99,0.4,1.83,0.44
C[C@H]1CNCCCN1S(=O)(=O)c1cccc2cncc(F)c12 [Ripasudil (K-115) hydrochloride dihydrate],0.43,3.53,-0.98,0.51,0.26,0.76,0.41,0.46,0.19,0.2
O=C(NOC[C@H](O)CO)c1ccc(F)c(F)c1Nc1ccc(I)cc1F,-0.16,-0.38,0.88,0.62,0.37,1.5,0.23,1.03,1.11,0.26
NCC(=O)Nc1ccc(-n2nc(C(F)(F)F)cc2-c2ccc3c(ccc4ccccc43)c2)cc1,-0.2,1.75,1.88,0.25,-0.08,0.27,0.39,0.4,0.5,0.18
